Source: the supplement of paper PMC11219838
A number with no mark means an inactive call.

Columns and labels:
Conditions in all cases: 60 µM; 5 days; temperature: 20 °C
Meloidogyne hapla J2 = assay: proportion of mobile M. hapla J2 relative to DMSO control (fraction of DMSO control); higher = more viable, less nematicidal, active = 0.7 or less
How it was run: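 About 25 M. hapla J2 were added per 96-well well in distilled water, and compound was pinned to 60 µM final (0.6% v/v DMSO). Sealed plates were shaken at 200 rpm for 5 days at 20 °C, then 2 µL 1 M NaOH was added before microscopic mobility scoring. Mobility was divided by the mean of eight DMSO wells on the same plate, and two biological replicates were averaged.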

[1] = tested on: Caenorhabditis elegans dauer (daf-2(e1370)); assay: proportion of mobile C. elegans dauer larvae relative to DMSO control (fraction of DMSO control); higher = more viable, less nematicidal, active = 0.63 or less; extreme values may be limits of the assay
How it was run: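 Synchronized C. elegans larvae were kept for 48 h at 25 °C on MYOB plates seeded with E. coli OP50 to induce dauer formation, and roughly 20 dauers were transferred into each well of a 96-well plate containing liquid NGM. Compound was pinned in to a final concentration of 60 µM with 0.6% v/v DMSO, and the sealed plates were shaken at 200 rpm for 5 days at 20 °C. The fraction of mobile worms was scored under a dissection microscope against DMSO-only wells and averaged across two biological replicates.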

Ditylenchus dipsaci = assay: proportion of mobile D. dipsaci (mixed stage) relative to DMSO control (fraction of DMSO control); higher = more viable, less nematicidal, active = 0.86 or less; extreme values may be limits of the assay
How it was run: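 D. dipsaci were grown on pea plants in Gamborg B-5 agar and extracted through a filter funnel into water, and about 20 worms were added per 96-well well in distilled water. Compound was pinned to 60 µM final (0.6% v/v DMSO), and sealed plates were shaken at 200 rpm for 5 days at 20 °C. After 2 µL 1 M NaOH was added, mobile worms were scored microscopically. Mobility was expressed relative to DMSO controls and averaged over two biological replicates.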

Compound	proportion of mobile M. hapla J2 (Meloidogyne hapla J2)	proportion of mobile C. elegans dauer larvae [1]	proportion of mobile D. dipsaci (Ditylenchus dipsaci)
O=C(CSc1nnc(-c2cccc3ccccc23)o1)Nc1cccc(F)c1	0.999	1	1
Cc1cccc(-c2noc(-c3ccc(F)cc3)n2)c1	0.642 (active)	1	1
COc1ccc(-c2noc(COc3ccc(C(C)(C)C)cc3Br)n2)cc1	0.82	1	1
CN(C)C(=O)c1ccccc1-c1nc(-c2ccccc2Cl)no1	0.882	1	1
Clc1ccccc1OCc1nc(-c2ccccn2)no1	1	1	1
Cc1ccc(-c2noc(-c3ccccc3C)n2)cc1	1.04	0.562 (active)	1
Clc1ccc(-c2nc(-c3cccnc3)no2)c(Cl)c1	1.04	0.625 (active)	1
Ic1ccc(OCc2nc(-c3ccncc3)no2)cc1	1.01	1	1
COc1ccc(-c2noc(COc3ccc(C4CCCCC4)cc3)n2)cc1	0.62 (active)	1	1
Cc1ccccc1CSc1nnc(-c2ccncc2)o1	0.754	1	1
COc1cccc(-c2nc(-c3ccccc3)no2)c1	1.04	0.861	1
CC(C)Oc1ccc(-c2nc(-c3ccccn3)no2)cc1	0.943	0.0263 (active)	1
Clc1ccc(CSc2nnc(-c3ccccc3Cl)o2)cc1	0.888	1	1
Brc1ccc(OCc2nc(-c3ccncc3)no2)cc1	0.995	1	1
Cc1cccc(-c2noc(-c3ccc4c(c3)OCO4)n2)c1	0.974	1	1
Brc1ccccc1-c1nc(-c2ccccc2)no1	1.04	0.676	1
COc1ccc(-c2nnc(SCc3cccc(C#N)c3)o2)cc1	0.785	1	1

Compound	proportion of mobile M. hapla J2 (Meloidogyne hapla J2)	proportion of mobile C. elegans dauer larvae [1]	proportion of mobile D. dipsaci (Ditylenchus dipsaci)
Cc1ccc(SC(C)c2nc(-c3ccncc3)no2)cc1 (configuration not stated)	0.861	0.8	1
COc1ccccc1NC(=O)CSc1nnc(-c2cccc3ccccc23)o1	0.811	1	1
c1ccc(-c2nnc(SCc3nc4ccccc4[nH]3)o2)cc1	1.04	1	1
Fc1ccc(-c2nc(-c3ccc4c(c3)OCO4)no2)cc1	1.02	1	1
COc1ccc(C(=O)CSc2nnc(-c3cccc(Br)c3)o2)cc1	1.04	1	1
Cc1cc(Br)ccc1OCc1nc(-c2ccccn2)no1	0.973	1	1
CCOc1cc(-c2nc(-c3ccc(C)nc3OCC)no2)cc(OCC)c1OCC	0.908	1	1
Fc1ccc(-c2noc(COc3cccc(Cl)c3)n2)cc1	0.908	1	1
COc1cccc(-c2nnc(SCC(=O)Nc3cccc(C(F)(F)F)c3)o2)c1	1.01	1	1
Brc1ccc(-c2nc(-c3ccccc3)no2)cc1	1	1	1
C=CCSc1nnc(-c2ccc(Br)cc2)o1	0.591 (active)	1	0.85 (active)
CC(C)c1ccc(OCc2nc(-c3ccncc3)no2)c(Br)c1	0.82	1	1
O=C(CSc1nnc(-c2ccccc2Cl)o1)NCc1ccco1	0.961	1	1
Cc1ccc(C(=O)Nc2ccccc2-c2nc(-c3cccnc3)no2)cc1C	0.962	1	1
Brc1ccc(OCc2nc(-c3ccc4c(c3)OCO4)no2)cc1	0.943	1	1
Fc1cccc(Cl)c1CSc1nnc(-c2ccccc2Cl)o1	0.988	1	1
O=C(CSc1nnc(-c2ccccc2)o1)Nc1ccc2ccccc2c1	1.01	1	1
